Vaccinia Venus – inhibitors of vaccinia virus (Venus reporter); Vaccinia virus Venus reporter expression, fluorescence; Potency, µM (highest dose often 36.5 µM), for inactives: top-dose activity change, negative = inhibition, hits mostly inhibitors; actives 0.46% (n = 330,000); AID 720580; calls by dose curve; tested in A549 cells; note: % is set by controls: 0 for no effect and ±100 for the full control effect; nearly all actives have a fitted effect of over 30% in size
AmpC detergent – blocks E. coli AmpC beta-lactamase in detergent assay; Potency, µM (top dose mostly 114 µM), for inactives: at the top dose activity change, negative = inhibition, usual class: inhibitors; actives 0.041% (n = 370,000); AmpC hydrolysis of nitrocefin, absorbance 480 nm, 0.01% Triton; AID 485294; P00811;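 note: 0% = no-compound wells and -100% = no-enzyme wells; nearly all actives have a fitted effect of over 25% in size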
Target sequence (P00811 whole entry, looked up): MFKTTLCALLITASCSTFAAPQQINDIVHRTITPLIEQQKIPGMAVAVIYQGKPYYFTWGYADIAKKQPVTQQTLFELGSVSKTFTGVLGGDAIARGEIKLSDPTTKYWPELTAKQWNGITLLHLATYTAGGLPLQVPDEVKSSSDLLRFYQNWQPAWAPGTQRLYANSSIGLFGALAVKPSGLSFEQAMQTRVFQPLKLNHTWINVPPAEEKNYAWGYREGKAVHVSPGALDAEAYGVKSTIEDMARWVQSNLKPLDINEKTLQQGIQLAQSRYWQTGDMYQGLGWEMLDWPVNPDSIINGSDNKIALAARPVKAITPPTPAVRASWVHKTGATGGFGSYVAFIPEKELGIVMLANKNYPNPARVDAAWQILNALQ
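20 mM phosphate pH 7.0 + 0.01% (detergent screen) or 0.0001% Triton X-100; 5.3 nM AmpC reagent; cpd preinc 15 min RT; nitrocefin (800 uM stock) to start; A480 q20 s × 4 min; Activity was normalised to no-enzyme and no-compound control wells.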
AMA1 RON2 block – AMA1-RON2 (P. falciparum) interaction inhibition; AID 720542; Potency, µM (series often up to 58.2 µM), without a hit: at the highest dose activity change, negative = inhibition, most hits filed as inhibitors; actives 0.2% (n = 360,000); AlphaScreen AMA1-biotinylated RON2 peptide binding;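 note: 0% = vehicle wells and -100% = peptide control; nearly all actives have a fitted effect of over 45% in size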
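AMA1 (3D7) with his tag at 25 nM final met compounds first, then biotinylated RON2 peptide at 25 nM; detection used donor plus acceptor beads, 10 µg/mL apiece, read by AlphaScreen after 30 min at room temperature.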
AmpC inh no detg – blocks E. coli AmpC beta-lactamase in detergent-free assay; Potency, µM (top dose mostly 57.1 µM), for inactives: at the top dose activity change, negative = inhibition, usual class: inhibitors; P00811; AmpC nitrocefin hydrolysis, absorbance 480 nm, 0.0001% Triton; AID 485341; actives 0.52% (n = 330,000);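 note: plate controls were no compound for no effect and no enzyme for full effect; nearly all actives have a fitted effect of over 20% in size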
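AmpC (5.3 nM in the dispensed reagent) in 20 mM phosphate pH 7.0 with 0.01% (detergent screen) or 0.0001% Triton X-100 was preincubated with compounds for 15 min at room temperature. Nitrocefin was then added from an 800 uM solution, and hydrolysis was followed at 480 nm.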
SARS PLpro yeast – inhibitors of SARS-CoV papain-like protease in yeast; S. cerevisiae expressing SARS-CoV PLpro, growth rescue; Potency, µM (top dose mostly 32.9 µM), inactives show top-dose activity, positive = growth rescue, actives largely listed as activators; actives 0.19% (n = 330,000); calls by dose curve; note: 0% is about no effect; nearly all actives have a fitted effect of over 55% in size
VACV mCherry inh – inhibitors of vaccinia virus infection (mCherry reporter signal); Vaccinia virus mCherry reporter infection, fluorescence; Potency, µM (doses to about 36.5 µM), inactives show at the highest dose activity change, negative = inhibition, actives largely listed as inhibitors; actives 0.63% (n = 310,000); calls by dose curve; tested in A549 cells; note: % is set by controls: 0 for no effect and ±100 for the full control effect; nearly all actives have a fitted effect of over 35% in size
An asterisk follows results filed as active; i = inactive; ? = inconclusive; . = not tested or not shown. Shown are actives, neighbours in structure and some others; about 1.3% of the full set was active somewhere. Unless noted, calls come from the whole dose curve; as a rule, active = well fitted curve in the direction sought with a large enough effect; inconclusive = small, poorly fitted or top-dose-only effect, or another doubt; inactive = no such curve, though single readings can be large; an effect the other way counts as inactive or inconclusive. Potency is the fitted concentration of half-maximal effect.

SMILES	Vaccinia Venus	AmpC detergent	AMA1 RON2 block	AmpC inh no detg	SARS PLpro yeast	VACV mCherry inh
NCCOc1ccccc1-c1ccccc1	-4%	?	-4%	-22%	1%	.
CCCc1ccc(/C=C2\C(=O)c3ccccc3C(O)=C2C(=O)OCC)cc1	.	?	.	18µM*	-28%	.
CN(C)CCN1C(=O)c2cccc3cc([N+](=O)[O-])cc(c23)C1=O	?	.	-17%	.	.	1.1µM*
Cc1ccc2nc3sc(C(=O)N4CCCc5ccccc54)c(N)c3cc2c1	.	3%	67%	-13%	-2%	.
Cc1cc(Cl)c(S(=O)(=O)Nc2ccc3c(c2)OCCO3)cc1OCC(=O)NC1CCCCC1	.	?	-7%	-41%	0%	.
COc1ccc(-c2nnc(SCC(=O)N3CCCC3)o2)cc1	-2%	-17%	6%	-5%	-1%	7%
COc1ccc(C(=O)NCCc2nnc3n2CCN(CC2CC=CCC2)CC3)cc1 (stereo not given)	-8%	.	.	.	.	-22%
CC1(C)N=C(N)N=C(N)N1c1ccc(CCCCc2ccccc2)cc1	?	.	-3%	.	.	3.2µM*
O=S(=O)(Nc1ccc2nc(-c3ccc(Br)o3)[nH]c2c1)c1ccccc1	.	-3%	.	25µM*	4%	.
O=C1CC(N2CCN(S(=O)(=O)c3ccccc3F)CC2)C(=O)N1c1ccccc1F (stereo not given)	.	.	32µM*	.	.	.
N#C/C(=C\c1ccc(Sc2ccc(Cl)cc2)o1)c1nc2ccccc2[nH]1	-23%	-14%	56%	28µM*	-34%	?
CS(=O)(=O)N1CCN(c2nc(-c3cccs3)nc3ccccc23)CC1	-16%	.	.	.	.	-7%
COc1ccc(-c2nc3ccc(NC(=O)CO)cc3c(=O)n2Cc2cccc(Cl)c2)cc1COc1ccc(NC(C)=O)cc1	-11%	.	.	.	.	-15%
COc1ccc2c(c1)-c1nc(-n3ncc(C(=O)NCc4cccc(C)n4)c3C3CC3)ncc1CC2	-3%	.	.	.	.	-3%
Cn1cc(-c2cnc3c(NC=O)cc(-c4cccc(C(F)(F)F)c4)cn23)cn1	?	.	45%	.	.	10µM*
CCOc1cc(CNc2ccc(N(C)C)cc2)cc(Br)c1OCC(=O)NC(C)(C)C	-15%	3%	25µM*	?	-22%	.
O=C1CCC/C(=N\NC(=O)c2ccc(NS(=O)(=O)c3ccc(Br)cc3)cc2)C1	-6%	-7%	7%	28µM*	7%	i
O=Cc1c(Sc2ccccn2)nc2ccccn2c1=O	-13%	1%	0%	-16%	-4%	-25%
CC(C)Nc1nnc(SCC(=O)Nc2ccc3c(c2)C(=O)c2ccccc2C3=O)s1	?	2%	-22%	10µM*	-15%	?
C1=Cc2ccccc2/C1=C\c1cccc(/C=C2\C=Cc3ccccc32)c1	-20%	.	.	.	.	-3%
COc1ccc(OC)c(CN2CCOc3ccc(C(O)c4cccnc4)cc3C2)c1 (stereo not given)	-13%	.	.	.	.	-22%
COC1CC(OC2CCC3(C)C(CCC4C3CCC3(C)C(C5=CC(=O)OC5)C(OC(C)=O)CC43O)C2)OC(C)C1OC1OC(COC2OC(CO)C(O)C(O)C2O)C(O)C(O)C1O (stereo not given)	.	4%	.	176%	1%	.
C[C@H](NC(=O)OCc1ccccc1)C(=O)NNC(=O)[C@H](Cc1ccccc1)NC(=O)OC(C)(C)C	-2%	0%	121%	30%	1%	i
COc1ccc(NC(=S)NC(=O)/C=C/c2ccco2)cc1	-8%	8%	46%	16µM*	4%	-17%
CN1CCc2cc3c(cc2C1O)OCO3 (stereo not given)	-2%	.	.	.	.	-1%
CC[C@@]1([C@@H]2O[C@@H]([C@H]3O[C@@](O)(CO)[C@H](C)C[C@@H]3C)C[C@@H]2C)CC[C@H]([C@]2(C)CC[C@]3(C[C@H](O)[C@@H](C)[C@@H]([C@@H](C)[C@@H](OC)[C@H](C)C(=O)O)O3)O2)O1 (stereo in doubt)	?	.	.	.	.	i
